This note sets out measurements from the supplement of paper PMC10981050.

Where a name gives a salt, the structure may show the parent alone.

The test deals with K562. The test can be described thus: cell viability relative to vehicle control; higher = less cytotoxic. Conditions: 10 µM; SRSF2 genotype: SRSF2 wt/wt. The procedure, abridged:
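After removal of identity-inconsistent compounds, the Selleck bioactive, kinase and epigenetic probe libraries were screened on CRISPR-edited mutant clones and isogenic wild-type clones of four leukaemia lines. Plates were 384-well, each well holding 2000 cells in 50 µL medium and receiving a single 10 µM acoustically dispensed dose. CellTiter-Glo luminescence was read 48 h later, after the supernatant was taken off. Genedata Screener was used to express viability as percent of the on-plate vehicle control.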
For `CC(C)Cc1ccc(C(C)C(=O)O)cc1` (stereo not given) [Ibuprofen (Advil)], the cell viability was determined as 92.9%.
In the case of `COCCOc1cnc2ccn([C@H](C)c3nnc4c(F)cc(-c5cnn(C)c5)cn34)c(=O)c2c1`, the cell viability came out at 85.7%.
Turning to `CC(=O)O[C@H]1C(=O)[C@@]2(C)[C@H]([C@H](OC(=O)c3ccccc3)[C@]3(O)C[C@H](OC(=O)[C@H](O)[C@@H](NC(=O)c4ccccc4)c4ccccc4)C(C)=C1C3(C)C)[C@]1(OC(C)=O)CO[C@@H]1C[C@@H]2O` [Paclitaxel (Taxol)], the cell viability came out at 35.7%.
The result for `O=C[C@H](O)[C@H]1OC(=O)[C@@H](O)[C@H]1O` [D-Glucurone] reads 86.3%; that for `CC(Oc1cc(-c2cnn(C3CCNCC3)c2)cnc1N)c1c(Cl)ccc(F)c1Cl` [(S)-crizotinib], 74.8%; that for `CCS(=O)(=O)N1CCC([C@@H](C)n2c(C)c(C(=O)NCc3c(OC)cc(C)[nH]c3=O)c3ccccc32)CC1`, 95.7%.
Regarding `C#Cc1cccc(Nc2ncnc3cc4c(cc23)OCCOCCOCCO4)c1` [Icotinib], the cell viability stood at 94.2%.
The result for `COc1cc(Nc2c(C#N)cnc3cc(OCCCN4CCN(C)CC4)c(OC)cc23)c(Cl)cc1Cl` [Bosutinib (SKI-606)] reads 3.73%; that for `COC(=O)N[C@H](C(=O)N1CC2(CC2)C[C@H]1c1nc(-c2ccc3c(c2)C(F)(F)c2cc(-c4ccc5[nH]c([C@@H]6[C@H]7CC[C@H](C7)N6C(=O)[C@@H](NC(=O)OC)C(C)C)nc5c4)ccc2-3)c[nH]1)C(C)C` [Ledipasvir (GS5885)], 84.3%.
Consider `Clc1ccc(CSC(Cn2ccnc2)c2ccc(Cl)cc2Cl)cc1` (stereo not given) [Sulconazole Nitrate], for which the cell viability turned out to be 62.7%.
With `COc1ccc2c(c1)c(CC(=O)OCC(=O)O)c(C)n2C(=O)c1ccc(Cl)cc1` [Acemetacin (Emflex)] the figure was 93.5%; with `CC(C)(O)C1CCC(C)(C2C(O)CC3(C)C4CC(O)C5C(C)(C)C(O)CCC56CC46CCC23C)O1` (stereo not given) [Cyclogalegenol], 89.8%; with `Cc1cc(Cn2cnc3c2CC(C(=O)O)N(C(=O)C(c2ccccc2)c2ccccc2)C3)ccc1N(C)C` (stereo not given), 99.5%.
Turning to `CC[C@H](NC(=O)[C@H](C)NC)C(=O)N1C[C@@H](O)C[C@H]1Cc1c(-c2[nH]c3cc(F)ccc3c2C[C@@H]2C[C@H](O)CN2C(=O)[C@H](CC)NC(=O)[C@H](C)NC)[nH]c2cc(F)ccc12`, the cell viability was 99.4%.
With `NCCCCCC(=O)O` the figure was 99.6%; with `Cc1ccc(NC(=S)NNc2c([N+](=O)[O-])cc(C(F)(F)F)cc2[N+](=O)[O-])cc1Cl`, 90.4%.
`CCCCCCCCCC(C)=O` [Methylnonylketone]: the cell viability is 96.3%.
`CC(C)n1nccc1-c1ncccc1COc1cccc(O)c1C=O` [Voxelotor(GBT440, GTx011)]: the cell viability stood at 91.8%.
The result for `O=c1cc(CN2CCOCC2)occ1OCCCCCSc1ccnc2cc(C(F)(F)F)ccc12` reads 60.1%.
With `CCCOC(=O)c1cc(O)c(O)c(O)c1` [Propyl gallate] the figure was 94.7%.
The result for `Cn1c2ccccc2c2c3c(c4c5ccccc5n(CCC#N)c4c21)CNC3=O` reads 97.7%.
For the molecule `CC(C)c1ccccc1Cc1cc(C(=O)Nc2ccc(S(=O)(=O)c3ccccc3C(C)(C)C)cc2)c(O)c(O)c1O`, the cell viability was 7.92%.
With `COc1ccc2cc1Oc1ccc(cc1)C[C@H]1c3cc(c(OC)cc3CCN1C)Oc1c(O)c(OC)cc3c1[C@H](C2)N(C)CC3` [Fangchinoline] the figure was 5.07%.
The result for `CC(C)C(=O)Oc1ccc(CO)cc1[C@H](CCN(C(C)C)C(C)C)c1ccccc1` [Fesoterodine Fumarate] reads 102%; that for `COc1ccc2c(c1)c(CC(=O)O)c(C)n2C(=O)c1ccc(Cl)cc1` [Indometacin Sodium], 101%; that for `Nc1cccc(S(=O)(=O)N2CCCN(S(=O)(=O)c3ccc4c(c3)OCCO4)CC2)c1`, 101%.
With `Cc1cc(-c2ncc(CC(=O)Nc3ccc(-c4cnccn4)cn3)cc2C)ccn1` the figure was 81.2%.
For the molecule `CC(C)(O)C1CCC(C)(C2C(O)CC3(C)C4CC(OC5OC(CO)C(O)C(O)C5O)C5C(C)(C)C(OC6OCC(O)C(O)C6O)CCC56CC46CCC23C)O1` (stereo not given) [Astragaloside A], the cell viability was found to be 99.1%.
With `O=c1[nH]cnc2c1ncn2[C@H]1C[C@H](O)[C@@H](CO)O1` [2'-Deoxyinosine] the figure was 116%.
The result for `CCN(CC)C(=O)C1(c2ccccc2)CC1CN` (stereo not given) [Milnacipran HCl] reads 96.8%; that for `Clc1ccc(COC(Cn2ccnc2)c2ccc(Cl)cc2Cl)cc1` (stereo not given) [Econazole nitrate (Spectazole)], 70.1%; that for `COc1cc(C(=O)OCCCCNC(=N)N)cc(OC)c1O` [Leonurine], 95.2%.
The result for `C[C@@H](Oc1ccc2[nH]nc(/C=C/c3cnn(CCO)c3)c2c1)c1c(Cl)cncc1Cl` reads 30.1%; that for `COc1ccccc1S(=O)(=O)Nc1ccc2c(c1)CN(C)C(=O)N2`, 76.5%; that for `Clc1cccc(CN=C2Nc3ccccc3NC23CCNCC3)c1` [Liproxstatin-1], 70%.
With `O=C(O)c1ccc(O)c2ncccc12`, the cell viability came to 97.3%.
The result for `CO[C@H]1C[C@@H]2CC[C@@H](C)[C@@](O)(O2)C(=O)C(=O)N2CCCC[C@H]2C(=O)O[C@H]([C@H](C)C[C@@H]2CC[C@@H](OP(C)(C)=O)[C@H](OC)C2)CC(=O)[C@H](C)/C=C(\C)[C@@H](O)[C@@H](OC)C(=O)[C@H](C)C[C@H](C)/C=C/C=C/C=C/1C` [Deforolimus (MK-8669)] reads 70.8%.
With `Cc1ccc(-c2n[nH]c3c2C(c2cccc(O)c2)N(c2ccc(C(=O)O)cc2)C3=O)cc1` (stereo not given) the figure was 105%; with `C=C(C(=O)O)C1CCC(C)C2CCC(C)=CC12` (stereo not given) [Artemisic acid], 113%; with `CC(C)c1ccc(NC(=O)Cn2cnc3c2c(=O)n(C)c(=O)n3C)cc1`, 94.4%.

As a reminder, the cell viability is a read-out of living cells in per cent, often relative to untreated cells.
